Rows were chosen to be rich in hits. Some 1.6% of all compounds tested hit in one or more screens of this group.
OPRM1-OPRD1 inv = inverse agonist of human OPRM1-OPRD1 heterodimerization | P35372+P41143 | cell-based MOR-DOR heterodimer luminescence, inverse agonism | inhibition, % at 9.3 µM | actives 0.21% (n = 340,000) | AID 504357; in the data active means inhibition above about 22%, passing the limit was not always enough;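 further: 0% = cells with DMSO and 100% = wells without cells with DMSO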
NALP1 yeast inh = inhibitors of NALP1 inflammasome in yeast. S. cerevisiae NALP1/ASC/caspase-1 growth, X-gal OD620, 72 h. inhibition, % at 10 µM. actives 0.61% (n = 280,000). AID 2071; in the data active means inhibition mostly above about 24%, no sharp cut-off; inactive means mostly below about 32%
HTR5A inv ctr = counter-screen for OPRM1-OPRD1 inverse agonists: human HTR5A inverse agonism; HTR5A cell line, luminescence; inhibition, % at 9.3 µM; actives 0.083% (n = 340,000); AID 504634; in the data active means inhibition mostly above about 23%, no sharp cut-off; inactive means mostly below about 18%;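 further: 0% = cells with DMSO and 100% = no-cell wells with DMSO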
Target sequence (P47898 whole entry, looked up): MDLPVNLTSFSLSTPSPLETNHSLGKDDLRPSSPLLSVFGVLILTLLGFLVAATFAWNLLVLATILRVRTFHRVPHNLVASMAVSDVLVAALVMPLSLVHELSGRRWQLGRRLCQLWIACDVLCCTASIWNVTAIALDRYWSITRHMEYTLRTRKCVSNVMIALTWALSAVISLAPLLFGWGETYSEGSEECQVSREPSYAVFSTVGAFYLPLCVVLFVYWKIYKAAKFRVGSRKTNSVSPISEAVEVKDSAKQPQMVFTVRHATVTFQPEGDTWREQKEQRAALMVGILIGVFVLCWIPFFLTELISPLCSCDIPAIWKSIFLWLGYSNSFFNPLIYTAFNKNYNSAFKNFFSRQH
PolyA inh = inhibitors of polyadenylation in S. cerevisiae. actives 0.02% (n = 300,000). S. cerevisiae SKY197-pL101 polyadenylation reporter, beta-gal luminescence; efflux-impaired pdr1/pdr3 knockout yeast; score 100 = 6 SD above DMSO. activity score, % at 12 µM;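 active means lowest replicate activity score at least 50, where 100 means six control SD above control mean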;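 further: yeast exposed to compound for 9 h at 30 °C; higher score means more reporter readthrough which indicates perturbed polyadenylation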
HTR5A ag ctr = activates human HTR5A in OPRM1-OPRD1 agonist counter-screen; HTR5A agonist assay, luminescence, cell-based; activation, % at 9.3 µM; actives 0.61% (n = 340,000); in the data active means activation mostly above about 9.5%, no sharp cut-off; inactive means mostly below about 7.6%;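 further: 0% = cells with vehicle only and 100% = reference agonist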
MOR-DOR ag = agonists of human mu-delta opioid receptor heterodimerization. activation, % at 9.3 µM. actives 0.3% (n = 340,000). cells, OPRM1-OPRD1 heterodimerization, luminescence. AID 504326; in the data active means activation above about 18%;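 further: 0% = vehicle-treated cells and 100% = reference agonist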
Numbers without * were called inactive; ? = inconclusive; . = not tested or not shown.

SMILES	OPRM1-OPRD1 inv	NALP1 yeast inh	HTR5A inv ctr	PolyA inh	HTR5A ag ctr	MOR-DOR ag
CCC1Nc2ncnc(N3CCN(c4ccccc4)CC3)c2N(Cc2ccc(OC)cc2)C1=O (stereo unspecified)	57*	.	52*	1	-16	-12
O=C(CSc1nncc(=O)[nH]1)NC1CCCCC1	12	18	1	3	0	-2
Cc1ccc(S(=O)(=O)Nc2ccccc2-c2ccccc2NS(=O)(=O)c2ccc(C)cc2)cc1	9	7	-11	-10	5	-2
Cc1ccc(SCC(=O)N2N=CCC2c2ccccc2)cc1 (stereo unspecified)	2	-7	-1	14	0	0
Cc1cc(C)cc(NC(=O)CSc2nc(CSc3ccc(Cl)cc3)cc(=O)[nH]2)c1	9	34*	-9	-6	3	-2
O=CC1=C(c2ccccc2)Oc2ccccc2O1	-29	52*	-42	-8	11*	6
CC1CCN(C(=O)CCc2nnc3ccc(N4CCC5(CC4)OCCO5)nn23)CC1	14	11	8	5	7	-3
O=C1C(SCCO)=C(SCCO)C(=O)c2ccccc21	-7	.	41*	.	-10	1
Cc1cccc(Cn2c(C(C)(C)C)cc3cccnc32)c1	-1	48*	1	-11	0	0
CC(=O)c1cccc(NC(=O)NCc2cccs2)c1	-1	16	-35	6	11*	0
COc1ccc(CC(=O)Nc2cccc(-c3nnc(-c4ccc(C)cc4)o3)c2)cc1OC	-113	-4	-38	3	17*	20*
CCOC(=O)c1c(C)oc2c1c(C(c1ccccc1)N1CCOCC1)c(O)c1ccccc12 (stereo unspecified)	-10	4	-5	-18	2	2
CCn1c(COc2ccc(Cl)cc2)nnc1SCC(=O)Nc1ccc2c(c1)OCCO2	-9	38*	3	3	-1	2
CC(C)N1CCC2(CC1)N=C(c1ccc3c(c1)OCO3)CC(c1cc(Cl)ccc1O)N2 (stereo unspecified)	-7	68*	1	-45	4	1
O=C(O)c1cccc(N2C(=O)c3cccc(Oc4ccc(Cl)cc4)c3C2=O)c1	9	18	7	8	-3	-1
Nc1ccccc1SCc1csc(-c2ccc(Cl)cc2)n1	-13	40*	12	-6	-3	3
COc1ccc(C(C(=O)NC(C)C)N(C(=O)CCC(=O)Nc2nccs2)c2ccccc2F)cc1 (stereo unspecified)	13	33*	-55	2	-12	-3
Clc1ccc(/C(Cc2nc3ccccc3[nH]2)=N\Nc2ccccc2)cc1	-25	28*	-24	14	8	4
O=C(c1ccc2c(=O)n3c(nc2c1)CCCCC3)N1CCN(c2cccc(Cl)c2)CC1	0	6	-4	-6	1	0
O=C(NC1CC1)c1cccc(NC(=O)c2cn3ccccc3n2)c1	20	.	-9	.	13*	-5
COC(=O)C(C)(C)ONC(=O)Nc1ccccc1	13	32	22	-5	1	-2
CN(C)c1ccc(NC(=O)CN2C(=O)c3ccccc3C2=O)cc1	9	17	-4	-7	1	-2
CCCC(=O)Nc1sc(C)c(C)c1C(=O)Nc1cccc(C)c1	-17	-9	-7	15	3	3
CC(=O)c1ccc(NC(=O)N2CCCC(C(=O)c3ccc4c(c3)OCO4)C2)cc1 (stereo unspecified)	-11	6	-29	13	11*	2
CCOc1ccc(NC(=O)C2CCCN(C)C2)cc1 (stereo unspecified)	4	11	-9	-11	3	-1
SMILES	OPRM1-OPRD1 inv	NALP1 yeast inh	HTR5A inv ctr	PolyA inh	HTR5A ag ctr	MOR-DOR ag
O=C(NCC(=O)N1CCN(S(=O)(=O)c2ccccc2F)CC1)c1ccc2c(c1)OCO2	12	.	-31	-19	12*	-2
COc1ccc(S(=O)(=O)Nc2ccccc2C(=O)N2CCCC2)cc1OC	1	.	-21	-7	7	0
O=C1c2[nH]nc(-c3ccccc3O)c2C(c2cccc(Cl)c2)N1Cc1ccco1 (stereo unspecified)	-65	-7	-37	12	14*	14
O=C(CC1NC(=O)NC1=O)Nc1ccc(Cl)cc1 (stereo unspecified)	8	38*	6	15	5	-2
Fc1ccccc1N=C1NN=C(c2ccccc2)CS1	14	-2	-52	-16	11*	-3
COc1ccc(-c2nc(NC(=O)c3ccc(OCC(=O)Nc4ccc(F)cc4)c(OC)c3)sc2C)cc1	-102	25	6	-6	15*	19*
CC(=O)N1CCN(C(=O)c2cccc(S(=O)(=O)N3CCOCC3)c2)CC1	-3	.	9	.	1	0
CC(C)CC1NC(=O)N(CC(=O)Nc2ccc3c(c2)OCCO3)C1=O (stereo unspecified)	10	.	-19	.	11*	-3
COc1ccc(-n2nnnc2CNC(=O)c2ccc3c(c2)OCO3)cc1	11	.	-11	-12	4	-2
CCOC(=O)CNC(=O)CSc1nc(N(C)C)nc(N2CCOCC2)n1	-13	.	-11	4	11*	3
Nc1c(Cl)ncnc1N/N=C/c1ccnc2ccccc12	2	19	-5	-10	-3	0
CC(=O)/C(N=Nc1ccc(C(=O)O)cc1)=C(\C)O	10	43*	-7	?	2	-2
CC1(C(=O)NCC2CCCO2)Oc2cccnc2NC1=O (stereo unspecified)	18	-11	1	-2	0	-4
COC(=O)c1scc(C)c1N/N=C(\C)c1ccc(F)cc1	-3	42*	-2	-2	1	1
Cc1csc(C(=O)O)c1NC(=O)c1ccc(F)cc1	15	-5	-4	26	1	-3
Cc1ccc(C(=O)OCC(=O)NC2CCCCCC2)c(C)c1	2	.	-8	.	-5	0
Cc1cc(NC(=O)CSCc2nc(-c3cccc(F)c3)oc2C)no1	11	40*	-8	9	3	-2
O=c1[nH]c2cc3c(cc2cc1C(c1nnnn1Cc1ccccc1)N1CCCCCC1)OCCO3 (stereo unspecified)	-10	-30	11	13	0	2
CCC1Sc2ccccc2N(CC(=O)NCCC2=CCCCC2)C1=O (stereo unspecified)	-30	43*	-24	-4	6	6
CC(C)N(C(=O)[C@H]1C[C@H](CC(=O)NCC23CC4CC(CC(C4)C2)C3)C(=O)N2CCc3c([nH]c4ccc(Cl)cc34)[C@]12C)C(C)C	-8	.	-14	.	4.2*	2
O=C1CCc2cc(S(=O)(=O)Nc3ccc(F)cc3)cc3c2N1CC3	1	.	7	2	1	0
CCOc1ccc(NC(=O)c2ccc(NC(=O)c3cn4c5c(c(N6CCN(C)CC6)c(F)cc5c3=O)OCC4C)cc2)cc1 (stereo unspecified)	3	86*	3	3	5	0
